# Data taken from PubChem BioAssay (NCI).
# This is part of a sample that, as a whole, favours compounds with a hit. Of some 79,000 tested, about 15% had one in any assay. Values without a mark were called inactive. The source made the active and inactive calls. Cut-off read from the data, not from the text of the source: active = growth inhibition above about 70%; inactive = the rest.
# Key:
# [1] = NCI Yeast Anticancer Drug Screen. Data for the rad50 strain (AID 155);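 note: 0% = growth of vehicle-only cultures of the same strain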; settings: S. cerevisiae rad50 strain growth inhibition; at 50.0 µM; hits give high values
# Procedure, shortened: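 A DNA repair-deficient yeast mutant serves as the test organism; compound-induced growth inhibition is calculated against vehicle-treated cells.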
# [2] = NCI Yeast Anticancer Drug Screen. Data for the mec2-1 strain (AID 157); settings: S. cerevisiae mec2-1 strain, at 50.0 µM, hits give high values
# Procedure, shortened: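 Strain: mec2-1 (DNA repair/cell cycle alteration). Compound exposure, then growth measured; inhibition expressed relative to vehicle.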
# [3] = NCI Yeast Anticancer Drug Screen. Data for the sgs1 mgt1 strain (AID 161);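 note: 0% = growth of cultures given vehicle only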; settings: S. cerevisiae sgs1 mgt1 strain, at 50.0 µM, hits give high values
# Procedure, shortened: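 Mutant yeast exposed to compound; growth scored against vehicle-only wells.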
# [4] = NCI Yeast Anticancer Drug Screen. Data for the cln2 rad14 strain (AID 165);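 note: 0% = growth equal to vehicle treated cultures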; settings: S. cerevisiae cln2 rad14 strain, at 50.0 µM, hits give high values
# Procedure, shortened: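 Compounds are applied to the cln2 rad14 yeast strain, and growth is then compared with that of vehicle-treated cultures to give inhibition.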
# [5] = NCI Yeast Anticancer Drug Screen. Data for the bub3 strain (AID 167); settings: S. cerevisiae bub3 mutant strain, at 50.0 µM, hits give high values
# Procedure, shortened: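 Inhibition values come from growth of compound-treated mutant yeast normalised to vehicle-treated controls.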
# [6] = NCI Yeast Anticancer Drug Screen. Data for the mlh1 rad18 strain (AID 175); settings: S. cerevisiae mlh1 rad18 strain growth inhibition; at 50.0 µM; hits give high values
# Procedure, shortened: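 Read-out is yeast growth inhibition, calculated against vehicle-only controls. The compound was applied to a strain engineered with DNA damage repair alterations.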
Structure (SMILES),growth inhibition [1],growth inhibition [2],growth inhibition [3],growth inhibition [4],growth inhibition [5],growth inhibition [6]
O=C1NC(=O)C(CCBr)N1 (stereo not given),-21.1%,-6.85%,-10.3%,-3.8%,-13.8%,5.7%
COC(=O)/C=C(/C)c1ccccc1,1.7%,2.3%,0.9%,5.65%,1.45%,-3.5%
COc1ccc2c(c1)c(=O)c1c(NCCCN(C)C)ccc3ncn2c31,34.6%,-5.35%,15.8%,-1.7%,-9.6%,9.3%
CC(C)C(NC(=O)OC(c1ccccc1)c1ccccc1)C(=O)NC(CSC(c1ccccc1)(c1ccccc1)c1ccccc1)C(=O)NCC(=O)OCc1ccccc1 (stereo not given),4.45%,5.75%,4.55%,-19.1%,-10.8%,27.2%
N#C/C(=C/c1cccc(Oc2ccccc2)c1)c1ccccc1,11.7%,-28.2%,-0.55%,-1.5%,-23.1%,-14.4%
CC(C)CCc1ccccc1O,-14.7%,-21.1%,-28.6%,-19.9%,0.1%,-14.5%
CC(=O)Oc1ccc(C2OC(=O)c3ccccc3N2C(C)=O)cc1 (stereo not given),4.05%,27.6%,12.7%,-6.3%,34.6%,26.9%
Cn1cnc2ncnc(Oc3ccc(Cl)cc3)c21,-13.5%,-10.3%,-2.95%,4.45%,-27.1%,-14.1%
CCCC(=O)N[C@H]1C2C3CC4C5CC(C42)C1(C)C53 (stereo not given in full),-5.3%,-17.4%,3.8%,10.3%,7.25%,-17.2%
COC(=O)CCc1c[nH]c2ccc(N)cc12,-12.8%,-31.2%,-14.8%,18.2%,-14.5%,-13.7%
Cc1ccc(N=Nc2c(O)c3ccccc3[nH]c2=O)c(S(=O)(=O)N(C)C)c1,29.7%,-24.2%,-24.9%,29.6%,-27.2%,-17.5%
O=C(C1OC1c1cccc([N+](=O)[O-])c1)C12CC3CC(CC(C3)C1)C2 (stereo not given),12.5%,32%,37.2%,17.1%,53%,54.5%
Clc1ccc(Cl)nc1,-8.25%,-8.25%,-8.2%,-13.7%,2.75%,5.45%
CC(C)C(O)(C(=O)OCC1=CC[N+]2(C)CCC(O)C12)C(C)O (stereo not given),27.6%,-15.3%,11.4%,-21.4%,-3.2%,1.95%
CC(C)(C#N)OC(=O)c1cccc(C(=O)OC(C)(C)C#N)c1Sc1ccccc1,41.8%,-2.6%,-7.25%,7.55%,-2%,-1.55%
OCC1OC(n2cnc3[nH]cnc(=S)c32)C(O)C1O (stereo not given),4.3%,14.2%,0.35%,1.05%,-6.35%,14.7%
COC1=CC(=C(\C#N)c2ccccc2)/C=CC/1=N/O,40.2%,39%,46.6%,-2%,64.5%,46.8%
CN(C)B(B(N(C)C)N(C)C)N(C)C,13.7%,17.4%,35.6%,22.4%,13.8%,34.8%
OCC(CN1CCCCC1)(CN1CCCCC1)CN1CCCCC1,-47.8%,-68.7%,-14.6%,-7.05%,-5.2%,-32.4%
COC(=O)c1ccc(C=O)[nH]1,8%,-22.1%,0.55%,-10.5%,4.7%,7.25%

Structure (SMILES),growth inhibition [1],growth inhibition [2],growth inhibition [3],growth inhibition [4],growth inhibition [5],growth inhibition [6]
O=S(=O)(c1ccccc1)N1N=C2c3ccccc3CCC[C@H]2C1c1ccccc1 (stereo not given in full),51.1%,-16.4%,-12.7%,-49.7%,4.85%,4.85%
O=C1CS/C1=C/c1ccccc1,11.4%,-2.95%,-15.2%,-68.7%,-7.85%,-5.15%
C=C1CC(CCCCCCC2CC(=C)C(=O)O2)OC1=O (stereo not given),11.2%,1.05%,-0.35%,2.3%,25.4%,-25.9%
Cc1onc(-c2ccccc2Cl)c1C(=O)NCC(=O)O,-5.55%,2.6%,-3.5%,3.5%,12.7%,-0.15%
Cc1c2c(n3c(nc4ccccc43)c1C#N)N(c1ccc(Cl)cc1)CC2,1.1%,-1.3%,-10.8%,7.35%,-6.4%,-15.3%
C=C1CC[N+]2(CCCC)CCCC12 (stereo not given),4.85%,29.2%,16.2%,-4.1%,41.6%,1%
CC1=C(C(=O)Nc2ccccc2C)C(c2ccc(C3C(C(=O)Nc4ccccc4C)=C(C)NC(C)=C3C(=O)Nc3ccccc3C)cc2)C(C(=O)Nc2ccccc2C)=C(C)N1,65.7%,65%,61.2%,47.8%,21.6%,84.6% (active)
C=CCCCCCCCCO,-12.1%,-3.6%,8.3%,-13%,-10%,-8.6%
C=C1C(=O)OC2C1CC(OC(C)=O)/C(C)=C/CCC1(C)OC21 (stereo not given),-4.5%,-35.3%,6%,-6.25%,-27.6%,-68.2%
CC(=O)OCCOCCN1CCN(c2c(O)c3c(c(O)c2Cl)C(=O)C=CC3=O)CC1,79.7% (active),88.2% (active),90.8% (active),87.1% (active),89.3% (active),89.8% (active)
COc1cc(CSCC(=O)O)ccc1O,8.95%,7.15%,10.3%,-19.4%,-19.6%,-23.8%
C=C(C)[C@@H]1CC[C@]2(C)CC[C@]3(C)[C@H](CC[C@@H]4[C@@]5(C)CC[C@H](OC(=O)c6ccccc6)C(C)(C)[C@@H]5CC[C@]43C)[C@@H]12,-7.6%,-16.6%,-26.4%,2.9%,-0.65%,0%
Cc1ccc(Cc2cc(=O)[nH]c(=S)[nH]2)cc1,-1.05%,4.05%,-6.15%,-26.9%,-11.6%,-3.35%
Cc1ccc(-c2cc(=O)c(=O)[nH][nH]2)cc1,-12.5%,22.1%,-11.6%,4.85%,-13.7%,27.2%
O=CNc1ccccc1-c1ccccc1,-33.3%,-15%,-18%,-17.1%,-0.15%,2.55%
CCOC(=O)C(Nc1cccc2ccccc12)C(=O)OCC,0.5%,19.1%,9.3%,-5.2%,46.2%,25.7%
CCC(C)Nc1ncnc2c1cnn2C (stereo not given),-14.2%,-27.9%,-16.8%,-32.5%,-25.4%,-10.9%
C=CC12c3c4cc(OC)cc3OC1C(O)CCC2CC4 (stereo not given),-8.05%,8.85%,-6.2%,9.85%,4.5%,5.65%
CCC(/C=N/Nc1ccc([N+](=O)[O-])cc1[N+](=O)[O-])(CC)CC,-2.85%,-8.75%,-6.25%,0.25%,-2.85%,6.8%
CCOC(=O)c1ccc(NC(=O)SCCC(=O)O)cc1,20.9%,-19.9%,-7.1%,15.8%,-10.2%,13.8%
